Source: PubChem BioAssay AID686978 (National Center for Advancing Translational Sciences (NCATS), 2013)
Hit rate of the full screen: of about 420,000 compounds, about 64,000 (15%) were called active. About 27% were inconclusive and are not listed. The call rests on the fitted dose curve; in most records, active means well fitted inhibition curve with a large enough effect; inconclusive means small, poorly fitted or top-dose-only effect; inactive means flat fitted curve, though single readings scatter. Only a sample is shown. Where a call stands in place of a potency, no number is given.

test: qHTS for Inhibitors of human tyrosyl-DNA phosphodiesterase 1 (TDP1): qHTS in cells in absence of CPT; conditions: DT40 Tdp1-/- hTDP1 cells, no CPT, ATP luminescence, 48 h; activity change, negative = growth inhibition: at 46.2 µM (top of the series); further: nearly all actives have a fitted effect of over 55% in size
Procedure, shortened: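 Chicken DT40 Tdp1-/- cells complemented with human TDP1, screened without camptothecin (DMSO vehicle only), 400 cells/well. Compounds pin-transferred, cells incubated at 37 °C for at least 48 hr. Growth read as ATP-dependent luminescence (CellTiter-Glo, 30 min at RT).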
Potency means the concentration at half of the fitted maximal effect.

SMILES	Potency
COCCNC(=O)CN(C(=O)CCC(=O)Nc1cc(C)on1)c1ccc(C)cc1C	inactive
CCc1ccc(NC(=O)Cn2nc(C)c([N+](=O)[O-])c2C)cc1	inactive
COc1ccc(C(=O)NC2CC(C)(C)NC(C)(C)C2)cc1OC	inactive
COc1ccc(CCNC(=O)CC2SC(=Nc3cc(C)cc(C)c3)NC2=O)cc1OC (configuration not stated)	inactive
COc1cc(OC)cc(C(=O)OCC(=O)Nc2ccc(F)cc2F)c1	inactive
CC(C)NC(=O)c1ccc(Sc2ccccc2)c([N+](=O)[O-])c1	inactive
COC(=O)COc1cccc2c(=O)n(CC(=O)NCCc3ccc(OC)c(OC)c3)ccc12	inactive
O=C(CN1CCC(O)(c2cccc(C(F)(F)F)c2)CC1)NCCc1ccccc1	11.6 µM (active)
COc1ccc(-c2onc(C)c2C)cc1S(=O)(=O)NCc1cccs1	18.4 µM (active)
CCC(=O)N1CCc2cc(S(=O)(=O)NCCC(=O)Nc3cccc(C)c3C)ccc21	inactive
O=C(Nc1ccccc1Cl)N1CCC(CN2CCCC2)CC1	inactive
O=C(NCC(F)(F)F)Nc1nnc(C(F)(F)F)s1	inactive
Oc1c(C(c2ccco2)N2CCC3(CC2)OCCO3)sc2ncnn12 (configuration not stated)	inactive
CN(C)C(=O)CCc1ccc2c3c([nH]c2c1)[C@]1(C)[C@@H](C(=O)N2CCOCC2)C[C@H](CC(=O)NCCc2ccccn2)C(=O)N1CC3	inactive
CC(=O)c1ccc(NC(=O)C(C)N(C)CC(=O)Nc2ccccc2Cl)cc1 (configuration not stated)	inactive
Cc1ccc(-c2nc(CSCC(=O)NC3CCN(Cc4ccccc4)CC3)c(C)o2)cc1	16.4 µM (active)

SMILES	Potency
Cc1ccc(N(C(=O)CNC(=O)c2ccco2)C(C(=O)NC2CCCC2)c2ccncc2)cc1 (configuration not stated)	inactive
COc1cc(C2/C(=C(\O)c3ccc4c(c3)CC(C)O4)C(=O)C(=O)N2Cc2ccco2)ccc1O (configuration not stated)	inactive
Cc1nc2cnc(Nc3ccccc3)nc2n(Cc2ccc(F)cc2)c1=O	inactive
CN(CC(=O)NC1CCCC1)S(=O)(=O)c1cnc[nH]1	inactive
Cc1ccc(OCC(=O)OCc2cc(=O)n3nc(C4CC4)sc3n2)cc1C	inactive
O=C(COC(=O)[C@H](Cc1ccccc1)NC(=O)c1cccs1)Nc1cc(F)ccc1F	inactive
CCCCOc1ccc(C(=O)NCC(=O)OCC(=O)N2CCN(S(=O)(=O)c3ccc(C)cc3C)CC2)cc1	inactive
CCCn1nnc(NC(=O)COc2ccc(CC)cc2)n1	inactive
CCN(CC)C(CNC(=O)CSc1nnnn1-c1cccc(F)c1)c1ccco1 (configuration not stated)	inactive
CC(C)c1nc2ccc(C(=O)O)cc2[nH]1	inactive
CCCOc1ccc(C2NC(=O)NC(c3ccccc3)=C2C(C)=O)cc1OCC (configuration not stated)	23.1 µM (active)
CCC(C)n1[nH]c(=O)c2c(C)cc(C)nc21 (configuration not stated)	inactive
COc1ccc(-c2cc(NC=O)c3ncc(-c4cccc(C(=O)N(C)C)c4)n3c2)c(OC)c1	16.4 µM (active)
O=C(CN1CCN(c2nc(-c3ccccc3)cs2)CC1)NCc1ccc2c(c1)OCO2	inactive
O=C(C1CCCN1S(=O)(=O)c1ccc(Br)cc1)N1CCOCC1 (configuration not stated)	inactive
CCC1(C2CCN(C(=O)c3cccc(F)c3F)CC2)NC(=O)N(CCc2scnc2C)C1=O (configuration not stated)	inactive
